Screening results (PubChem BioAssay)
POLB inh: DNA polymerase beta (human) inhibition | P06746 | Pol beta primer extension/strand displacement, fluorescence kinetic | Potency, µM (series often up to 114 µM), hits mostly inhibitors | actives 1.3% (n = 340,000)
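Kinetic readout of DNA synthesis with strand displacement by Pol beta. Compound and 10 nM enzyme sit 15 min at room temperature; 50 nM substrate starts the reaction, read immediately and at 10 min.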
POLK inh: inhibitors of human DNA polymerase kappa | Q9UBT6 | purified Pol kappa, fluorescent DNA synthesis assay, 10 min | Potency, µM (highest dose often 107 µM), actives largely listed as inhibitors | actives 0.53% (n = 400,000) | AID 588579
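First, compounds were pin-transferred onto 10 nM Pol kappa. After 15 min at room temperature, substrate was added to 50 nM final. Fluorescence was then measured kinetically at 0 and 10 min.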
Pol iota inh: DNA polymerase iota (human) inhibition | Q9UNA4 | Pol iota fluorescent replication assay, 10 min | Potency, µM (doses to about 115 µM), actives largely listed as inhibitors | actives 1% (n = 390,000)
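Pol iota at 10 nM preincubated 15 min with compounds at room temperature; reaction started with fluorescent substrate, 50 nM final. Fluorescence read kinetically at 0 and 10 min; buffer-only wells as negative control.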
POLH inh: DNA polymerase eta (human) inhibition; recombinant Pol eta, fluorescent DNA replication assay; actives 1.2% (n = 390,000); Q9Y253; Potency, µM (doses to about 114 µM), most hits filed as inhibitors
Target sequence (Q9Y253 whole entry, looked up): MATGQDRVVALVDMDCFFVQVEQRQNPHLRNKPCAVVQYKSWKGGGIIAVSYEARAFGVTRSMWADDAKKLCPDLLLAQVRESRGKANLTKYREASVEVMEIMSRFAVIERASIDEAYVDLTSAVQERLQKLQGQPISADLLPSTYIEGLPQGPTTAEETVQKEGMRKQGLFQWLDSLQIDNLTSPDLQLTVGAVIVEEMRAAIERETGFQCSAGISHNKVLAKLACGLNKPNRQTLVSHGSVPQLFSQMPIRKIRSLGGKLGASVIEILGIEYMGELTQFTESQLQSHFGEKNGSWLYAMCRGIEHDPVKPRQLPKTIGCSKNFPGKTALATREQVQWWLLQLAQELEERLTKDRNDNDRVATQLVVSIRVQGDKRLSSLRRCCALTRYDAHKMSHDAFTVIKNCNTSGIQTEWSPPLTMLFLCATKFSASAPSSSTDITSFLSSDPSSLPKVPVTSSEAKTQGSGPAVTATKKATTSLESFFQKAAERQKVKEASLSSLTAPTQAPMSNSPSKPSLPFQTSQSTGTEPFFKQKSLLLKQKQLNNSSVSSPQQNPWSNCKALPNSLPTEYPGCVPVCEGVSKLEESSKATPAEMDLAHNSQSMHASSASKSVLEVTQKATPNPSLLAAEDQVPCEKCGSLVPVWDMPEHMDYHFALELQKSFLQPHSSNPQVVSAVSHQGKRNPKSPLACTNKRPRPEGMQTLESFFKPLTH
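Pol eta at 10 nM preincubated with compounds 15 min at room temperature; reaction started with fluorescent substrate (50 nM final) and read kinetically at 0 and 10 min.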
WRN helicase inh: WRN helicase (human) inhibition; actives 0.46% (n = 360,000); Q14191; AID 651768; WRN helicase unwinding, fluorescent forked duplex, kinetic; Potency, µM (doses to about 114 µM), actives largely listed as inhibitors; note: nearly all actives have a fitted effect of over 55% in size
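Primary qHTS, 1536-well format. 20 nM WRN + compound, 15 min RT; start with 100 nM forked fluorophore/quencher duplex, 2 mM ATP (final); kinetic read ex 525/em 598 nm.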
FEN1 inhibitor: human FEN1 inhibition | Recombinant FEN1 flap cleavage, fluorescence, 15 min | Potency, µM (doses to about 114 µM), most hits filed as inhibitors | actives 0.35% (n = 390,000); note: nearly all actives have a fitted effect of over 65% in size
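Potency values derive from four-parameter Hill fits of normalized qHTS data. The reaction used 10 nM FEN1 preincubated 15 min at room temperature with compound, then 50 nM DNA substrate, read at 0 and 15 min.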
A number is an active result; [ ] = remark or other dose. The list is not random: actives were taken first. Their share in the collection is about 2.4%. Calls come from the whole dose curve; as a rule, active = well fitted curve in the direction sought with a large enough effect; inconclusive = small, poorly fitted or top-dose-only effect, or another doubt; inactive = no such curve, though single readings can be large; an effect the other way counts as inactive or inconclusive.

Screening O=C(Nc1scc(-c2ccc(F)cc2)c1C(=O)O)c1ccco1 returned POLB inh inactive, POLK inh inactive, Pol iota inh inconclusive, POLH inh inactive, WRN helicase inh inactive and FEN1 inhibitor inactive.
O=C1c2ccccc2NC(c2ccccc2O)N1Cc1ccco1 (configuration not stated) was read as POLK inh inactive, Pol iota inh inactive and FEN1 inhibitor inactive.
CCOc1ccccc1NS(=O)(=O)c1cn(C)nc1C was read as POLB inh inactive, POLK inh inactive, Pol iota inh 89.1µM, POLH inh inactive, WRN helicase inh inactive and FEN1 inhibitor inactive.
CCCNC(=S)N1CCN(C(c2ccccc2)c2ccccc2)CC1 was read as POLB inh 56µM, POLK inh inactive, Pol iota inh inactive, POLH inh inconclusive, WRN helicase inh inactive and FEN1 inhibitor inconclusive.
For CC1=C(c2ccc(C(C)C)cc2)S(=O)(=O)N=C1N1CCN(C(=O)c2ccco2)CC1 the results were POLB inh inactive, POLK inh inconclusive, Pol iota inh 50µM, POLH inh inactive, WRN helicase inh inactive and FEN1 inhibitor inactive.
Screening OCCCNC(=S)Nc1ccc2nccnc2c1 returned POLB inh inactive, POLK inh inactive, Pol iota inh 14µM, POLH inh inactive, WRN helicase inh inactive and FEN1 inhibitor 40µM.
For Cc1nc(S/C(=C/c2ccc(-c3ccc(Cl)cc3)o2)C(=O)O)n[nH]1 the results were POLB inh inactive, POLK inh inactive, Pol iota inh inactive, POLH inh 25.1µM, WRN helicase inh inactive and FEN1 inhibitor inactive.
Screening O=C(/C=C/c1ccccc1)/C=C/c1ccccc1 returned POLB inh inactive, POLK inh inactive, Pol iota inh inconclusive, POLH inh 18µM, WRN helicase inh inconclusive and FEN1 inhibitor inconclusive.
For CSc1cccc(NC(=O)CN(c2ccccc2)S(=O)(=O)N(C)C)c1 the results were POLB inh 10µM, POLK inh inactive, Pol iota inh inconclusive, POLH inh inconclusive, WRN helicase inh inactive and FEN1 inhibitor inactive.
Screening O=C1CC(=O)N(CCNc2ncc(C(F)(F)F)cc2Cl)C(=O)N1 returned POLB inh 56µM, POLK inh inconclusive, Pol iota inh 25µM, POLH inh inactive, WRN helicase inh inactive and FEN1 inhibitor inactive.
`O=C(N/N=C/c1ccco1)C1CC1c1ccccc1` (configuration not stated) gave POLB inh 16µM, POLK inh inconclusive, Pol iota inh 32µM, POLH inh inconclusive, WRN helicase inh inactive and FEN1 inhibitor inactive.
For C[C@@H]1C[C@@H]2OC(=O)[C@]3(C)[C@H]2[C@@H](OC3(C)O)[C@]2(C)C(=O)C=C[C@H]12 (some centres not stated) the results were POLB inh inconclusive, POLK inh inactive, Pol iota inh inconclusive, POLH inh inactive, WRN helicase inh inactive and FEN1 inhibitor inactive.
Cc1ccc(/C=C/c2nc3ccccc3n2S(=O)(=O)c2cccc(Cl)c2)cc1 was read as POLB inh inactive, POLK inh inactive, Pol iota inh inactive, POLH inh inactive and FEN1 inhibitor inactive.
Screening COc1cc(/C=C/C(=O)O)cc(S(=O)(=O)NC2CCCC2)c1OC returned POLB inh inactive, POLK inh inactive, Pol iota inh inactive, POLH inh inactive, WRN helicase inh inactive and FEN1 inhibitor inactive.
For O=C(OCc1cc(=O)n2c(n1)sc1ccccc12)c1ccc(O)cc1O the results were POLB inh 2.8µM, POLK inh 79µM, Pol iota inh 40µM, POLH inh inconclusive, WRN helicase inh inactive and FEN1 inhibitor inactive.
Cc1cccc(OCCn2nnc3sc4c(c3c2=O)CCCC4)c1 was read as POLB inh 20µM, POLK inh inactive, Pol iota inh inconclusive and FEN1 inhibitor inactive.
Screening CCCCOCC1CN(c2ccccc2)C(=O)CS1 (configuration not stated) returned POLB inh inconclusive, POLK inh inactive, Pol iota inh inactive, POLH inh 20µM, WRN helicase inh inactive[11.6 µM] and FEN1 inhibitor inactive.
`Cc1ccc2c(c1)N(C(=O)CCC(=O)NCc1cccc(F)c1)CC(C)O2` (configuration not stated) gave POLB inh inactive, POLK inh inactive, Pol iota inh inactive, POLH inh inactive and FEN1 inhibitor inactive.
Screening NS(=O)(=O)c1ccc(NC(=O)Cc2cccs2)cc1 returned POLB inh inactive, POLK inh inactive, Pol iota inh inactive, POLH inh inactive, WRN helicase inh inactive and FEN1 inhibitor inactive.
For O=C1CCn2c1c(O)c1ccccc1c2=O the results were POLK inh inactive, Pol iota inh inconclusive, POLH inh inactive, WRN helicase inh inactive and FEN1 inhibitor inactive.
For Cc1cccc(NC(=O)CSc2nnc(CNC(=O)c3c(F)cccc3Cl)o2)c1C the results were POLB inh inactive, POLK inh inactive, Pol iota inh inactive, POLH inh inactive and FEN1 inhibitor inactive.
CC[N+](C)(C)c1ccc(/C=C/c2ccc3ccccc3n2)cc1 was read as POLK inh inactive, Pol iota inh inactive and FEN1 inhibitor 44.7µM.
`O=c1c2ccccc2cnn1Cc1nnc(-c2cccs2)o1` gave POLB inh 45µM, POLK inh inactive, Pol iota inh inconclusive, POLH inh inactive, WRN helicase inh inactive and FEN1 inhibitor inactive.
`COc1c(O)cc(O)cc1O` gave POLK inh 25µM.
`COc1cccc(/C=C/C(=O)OCC(=O)NCc2ccco2)c1` gave POLB inh 45µM, POLK inh inconclusive, Pol iota inh inconclusive, POLH inh inconclusive, WRN helicase inh inactive and FEN1 inhibitor inactive.
O=C(O)c1cccc(S(=O)(=O)Nc2cccc(S(=O)(=O)N3CCCC3)c2)c1 was read as POLK inh inactive, Pol iota inh inactive, POLH inh inconclusive, WRN helicase inh inactive and FEN1 inhibitor inactive.
For Oc1c(C(c2ccccc2)N2CCN(c3cccc(Cl)c3)CC2)sc2nc(-c3ccco3)nn12 (configuration not stated) the results were POLB inh inactive, POLK inh inactive, Pol iota inh inactive, POLH inh inactive and FEN1 inhibitor inactive.
CCC(=O)N1CCc2cc(S(=O)(=O)CCC(=O)N3CCN(c4cccc(C)c4)C(C)C3)ccc21 (configuration not stated) was read as POLB inh inactive, POLK inh inactive, Pol iota inh inactive, POLH inh inactive and FEN1 inhibitor inactive.
